Measurements published in PubChem BioAssay (NCI).
About 79,000 compounds went through this panel and 15% of them were active in at least one assay; those are over-represented in the sample as a whole. A number with no mark means an inactive call. Calls of active or inactive are those of the source. No stated cut-off is given here; in the data, active means growth inhibition above about 70%; inactive means the rest. Residues, ends and D or L forms follow the SMILES beside them. *: point of attachment. Fmoc = O=C(OCC1c2ccccc2-c2ccccc21)*; Boc = CC(C)(C)OC(=O)*

Experiment: NCI Yeast Anticancer Drug Screen. Data for the bub3 strain (AID 167)
Conditions: S. cerevisiae bub3 mutant strain, at 50.0 µM (retest, dose inferred, filed as 5.0), hits give high values
How it was run: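 Compounds were applied to a genetically altered yeast strain carrying a cell-cycle control defect. Growth inhibition was scored against vehicle-treated controls.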

Structure (SMILES)	growth inhibition
CC(C)C(=O)CC(Sc1ccc(N)cc1)c1ccccc1 (stereo not given)	98% (active)
CC(C)OP(=O)(OC(C)C)/C(Cl)=N/Nc1ccc([N+](=O)[O-])cc1	95% (active)
O=[N+]([O-])c1cc(Cl)ccc1S(=O)(=O)c1ccc(Cl)cc1[N+](=O)[O-]	94% (active)
CCCCCCNCCCNc1c2cc(OC)ccc2nc2cccc([N+](=O)[O-])c12	96% (active)
N#CCC(=O)N/N=C(\c1ccccc1)C(c1ccccc1)C1(O)C(=O)Nc2c(Cl)ccc(Cl)c21 (stereo not given)	30%
CN(C)CCNCCCNc1c2ccccc2nc2cccc([N+](=O)[O-])c12	72% (active)
CCC[CH2][Ge]([CH2]CCC)([CH2]CCC)[O]C(=O)C(O)c1ccccc1 (stereo not given)	27%
COc1ccc(-c2cc(-c3cc(C)cc(Cl)c3O)nc3[nH]c(=S)[nH]c(=S)c23)cc1	63%
O=[N+]([O-])c1ccc(/C=C\c2ccc3c(c2)OCO3)c([N+](=O)[O-])c1	93% (active)
O=C1c2ccccc2N2OC3(N4CCCC4)CCCCC3C12c1ccccc1 (stereo not given)	92% (active)
CC(C)OC(=O)NNc1cc(Cl)ccc1Cl	60%
Cc1oc2ccccc2c(=O)c1Cn1nnc2ccccc21	41%
CC1(C)OC(=O)C(=Cc2ccc([N+](=O)[O-])s2)C(=O)O1	100% (active)
CCN(CC)CCCNc1ccc([N+](=O)[O-])c2nc3ccc(OC)cc3c(NCCCN(CC)CC)c12	6%
COc1cccc(/C=C2\S/C(=N/Nc3nc(-c4ccc([N+](=O)[O-])cc4)cs3)NC2=O)c1O	97% (active)
OC(Cc1cccc2ccccc12)CN1CCC(c2ccccc2)CC1 (stereo not given)	87% (active)
C1=CCN([B-](c2ccccc2)[C+]2CCCCC2)C=C1	15%
O=[N+]([O-])c1cc[n+]([O-])c(Cl)c1	99% (active)

Structure (SMILES)	growth inhibition
CCCNC(=O)OCc1c(COC(=O)NCCC)c(-c2ccc(Cl)c(Cl)c2)n2c1CCC2	90% (active)
CC1(C)CC(=O)C(C(=O)Nc2cccs2)=C(O)C1	70% (active)
O=C(NO)c1coc2ccccc2c1=O	61%
COc1ccc(C(C)c2cc3c(cc2OCC(C)=O)OCO3)cc1 (stereo not given)	66%
O=S(=O)(c1ccccc1)N1CN2CN(C1)CN(S(=O)(=O)c1ccccc1)C2	31%
CC1=NN(C(=O)c2ccccc2O)C(=O)/C1=C/c1ccco1	94% (active)
O=C1C=C(Br)C(=O)c2ccccc21	99% (active)
C[N+](C)([O-])CCCNc1c2ccccc2nc2cccc([N+](=O)[O-])c12	74% (active)
Cc1cccc2c(NCCCN(C)C)c3c([N+](=O)[O-])ccc(C)c3nc12	97% (active)
OC1(c2ccccc2)C2CC=CC2C1(c1ccccc1)c1ccccc1 (stereo not given)	52%
C[n+]1c(-c2ccc(/C=N/NC(=O)c3ccc(C(=O)N/N=C/c4ccc(-c5cn6ccccc6[n+]5C)cc4)cc3)cc2)cn2ccccc21	91% (active)
CCN(CC)CCC(=O)Nc1ccc2sc3ccccc3c(=O)c2n1	-2%
O=[N+]([O-])c1ccc2nc(=S)[nH]n2c1	76% (active)
O=C(c1ccccc1)[C@H]1Nc2ccc(Cl)cc2[C@H]2OCCC[C@@H]12	93% (active)
COc1cc([N+](=O)[O-])c2ncccc2c1Br	-3%
O=S(=O)(c1cccc(C(F)(F)F)c1)N1c2ccccc2-n2cccc2C1c1cccnc1 (stereo not given)	96% (active)
CC(C)(C)OC(=O)NCCCCC(NC(=O)C(Cc1c[nH]c2ccccc12)NC(=O)OCC1c2ccccc2-c2ccccc21)C(=O)O (stereo not given) (Fmoc-Trp-Lys(Boc)-OH; configuration not given here)	5%

Same assay, conditions: S. cerevisiae bub3 mutant strain, at 50.0 µM, hits give high values

Structure (SMILES)	growth inhibition
CC(C)C(=O)CC(Sc1ccc(N)cc1)c1ccccc1 (stereo not given)	85.1% (active)
CC(C)OP(=O)(OC(C)C)/C(Cl)=N/Nc1ccc([N+](=O)[O-])cc1	91.6% (active)
O=[N+]([O-])c1cc(Cl)ccc1S(=O)(=O)c1ccc(Cl)cc1[N+](=O)[O-]	83.7% (active)
CCCCCCNCCCNc1c2cc(OC)ccc2nc2cccc([N+](=O)[O-])c12	92.7% (active)
N#CCC(=O)N/N=C(\c1ccccc1)C(c1ccccc1)C1(O)C(=O)Nc2c(Cl)ccc(Cl)c21 (stereo not given)	30.3%
CN(C)CCNCCCNc1c2ccccc2nc2cccc([N+](=O)[O-])c12	-3.8%
CCC[CH2][Ge]([CH2]CCC)([CH2]CCC)[O]C(=O)C(O)c1ccccc1 (stereo not given)	88.3% (active)
COc1ccc(-c2cc(-c3cc(C)cc(Cl)c3O)nc3[nH]c(=S)[nH]c(=S)c23)cc1	70.5% (active)
O=[N+]([O-])c1ccc(/C=C\c2ccc3c(c2)OCO3)c([N+](=O)[O-])c1	99% (active)
O=C1c2ccccc2N2OC3(N4CCCC4)CCCCC3C12c1ccccc1 (stereo not given)	79.7% (active)
CC(C)OC(=O)NNc1cc(Cl)ccc1Cl	99% (active)
Cc1oc2ccccc2c(=O)c1Cn1nnc2ccccc21	21.9%
CC1(C)OC(=O)C(=Cc2ccc([N+](=O)[O-])s2)C(=O)O1	85% (active)
CCN(CC)CCCNc1ccc([N+](=O)[O-])c2nc3ccc(OC)cc3c(NCCCN(CC)CC)c12	13.4%
COc1cccc(/C=C2\S/C(=N/Nc3nc(-c4ccc([N+](=O)[O-])cc4)cs3)NC2=O)c1O	97% (active)
OC(Cc1cccc2ccccc12)CN1CCC(c2ccccc2)CC1 (stereo not given)	69.2%
C1=CCN([B-](c2ccccc2)[C+]2CCCCC2)C=C1	-11.4%
O=[N+]([O-])c1cc[n+]([O-])c(Cl)c1	99.5% (active)

Structure (SMILES)	growth inhibition
CCCNC(=O)OCc1c(COC(=O)NCCC)c(-c2ccc(Cl)c(Cl)c2)n2c1CCC2	46.2%
CC1(C)CC(=O)C(C(=O)Nc2cccs2)=C(O)C1	90.8% (active)
O=C(NO)c1coc2ccccc2c1=O	13.7%
COc1ccc(C(C)c2cc3c(cc2OCC(C)=O)OCO3)cc1 (stereo not given)	-26.4%
O=S(=O)(c1ccccc1)N1CN2CN(C1)CN(S(=O)(=O)c1ccccc1)C2	-29.2%
CC1=NN(C(=O)c2ccccc2O)C(=O)/C1=C/c1ccco1	87% (active)
O=C1C=C(Br)C(=O)c2ccccc21	99% (active)
C[N+](C)([O-])CCCNc1c2ccccc2nc2cccc([N+](=O)[O-])c12	52.6%
Cc1cccc2c(NCCCN(C)C)c3c([N+](=O)[O-])ccc(C)c3nc12	72.2% (active)
OC1(c2ccccc2)C2CC=CC2C1(c1ccccc1)c1ccccc1 (stereo not given)	10.9%
C[n+]1c(-c2ccc(/C=N/NC(=O)c3ccc(C(=O)N/N=C/c4ccc(-c5cn6ccccc6[n+]5C)cc4)cc3)cc2)cn2ccccc21	69.7%
CCN(CC)CCC(=O)Nc1ccc2sc3ccccc3c(=O)c2n1	14.3%
O=[N+]([O-])c1ccc2nc(=S)[nH]n2c1	-6.7%
O=C(c1ccccc1)[C@H]1Nc2ccc(Cl)cc2[C@H]2OCCC[C@@H]12	82.5% (active)
COc1cc([N+](=O)[O-])c2ncccc2c1Br	-3.7%
O=S(=O)(c1cccc(C(F)(F)F)c1)N1c2ccccc2-n2cccc2C1c1cccnc1 (stereo not given)	94.7% (active)
CC(C)(C)OC(=O)NCCCCC(NC(=O)C(Cc1c[nH]c2ccccc12)NC(=O)OCC1c2ccccc2-c2ccccc21)C(=O)O (stereo not given) (Fmoc-Trp-Lys(Boc)-OH; configuration not given here)	18.4%
